We go through 27 compounds from PubChem BioAssay (Tox21).

Assay [1] is described as follows: qHTS assay to identify small molecule antagonists of the sonic hedgehog signaling (Shh) pathway (AID 1259369; calls by dose curve; note: nearly all actives have a fitted effect of over 45% in size; note: potency is the fitted concentration of half-maximal effect). Summed up: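 Cells are plated and held 4hr at 37 C, compounds (DMSO) are pinned in, conditioned medium is added to stimulate the pathway, and after 24hr luciferase reagent is added for 30min before luminescence is read.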
In assay [2] the target is Estrogen receptor beta (Homo sapiens) (UniProt Q92731). The assay can be described thus: qHTS assay to identify small molecule agonists of the estrogen receptor beta (ER-beta) signaling pathway (AID 1259377; active = well fitted activation curve with a large enough effect in the signal ratio in the repeat runs, not every such curve was filed as active; the % refers to the signal ratio). In a few lines:
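Reporter cells (HEK293T, ER-beta-UAS-bla) receive compounds or DMSO after a 6 hr pre-incubation. They then incubate 16 hr at 37C/5% CO2, and fluorescence from LiveBLAzer B/G substrate is measured after 2 hours at room temperature.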

Assay [3] shares this target. The experiment in a line: qHTS assay to identify small molecule antagonists of the estrogen receptor beta (ER-beta) signaling pathway (AID 1259378; active = well fitted inhibition curve with a large enough effect in the signal ratio in the repeat runs, not every such curve was filed as active; the % refers to the signal ratio). Summed up:
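ER-beta-UAS-bla HEK293T (GripTite) cells in 2% charcoal-stripped FBS medium were preincubated 6 hr at 37C, dosed with compound, then stimulated with 1 nM E2 (final) for 16 hr; beta-lactamase reporter read by B/G FRET fluorescence after 2 hr substrate loading.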

The nature of assay [4]: qHTS assay to identify small molecule agonists of the androgen receptor (AR) signaling pathway in the presence of an antagonist - cell viability counter screen (AID 1259379). Note: nearly all actives have a fitted effect of over 25% in size. Note: potency is the fitted concentration of half-maximal effect. Summed up:
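Cytotoxicity is assessed by CellTiter-Fluor in MDA-kb2 cells carrying an MMTV-driven luciferase reporter. Cells receive 3.0uM nilutamide plus compounds at 15 concentrations and incubate 16 hr at 37C without CO2 before fluorescence reading.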

Assay [5] in a line: qHTS assay to identify small molecule agonists of the estrogen receptor beta (ER-beta) signaling pathway - cell viability counter screen (AID 1259380). Note: nearly all actives have a fitted effect of over 30% in size. Note: potency is the fitted concentration of half-maximal effect. In a few lines: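 Cytotoxicity is measured in parallel with the reporter screen: after 16 hr compound exposure at 37C and a 2 hr LiveBLAzer step, CellTiter-Glo is added to the same ER-beta-UAS-bla HEK293T wells and luminescence read after 30 min.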

Assay [6] can be described thus: qHTS assay to identify small molecule antagonists of the estrogen receptor beta (ER-beta) signaling pathway - cell viability counter screen (AID 1259382). Note: series mostly up to about 92 µM; nearly all actives have a fitted effect of over 55% in size. In a few lines:
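Cytotoxicity counter screen multiplexed with the beta-lactamase antagonist assay: GripTite HEK293T ER-beta-bla cells were treated 16 hr with test chemicals in the presence of 1nM 17-beta-estradiol, and viability was measured by CellTiter-Glo.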

Assay [7] has as its target Estrogen receptor (Homo sapiens) (UniProt P03372). The assay can be described thus: qHTS assay to identify small molecule agonists of the estrogen receptor alpha (ER-alpha) signaling pathway in the presence of an antagonist (AID 1259383; calls by dose curve; note: top concentration of the series differs between compounds; nearly all actives have a fitted effect of over 15% in size). In a few lines: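 Agonist-mode confirmation in the presence of the ER antagonist ICI-182,780 at 10.0nM final. Breast-derived VM7Luc4E2 reporter cells were exposed to compounds for 22hr, and ERE-driven luciferase was quantified by luminescence.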

Assay [8] can be described thus: qHTS assay to identify small molecule agonists or antagonists of the thyroid stimulating hormone receptor (TSHR) signaling pathway - wild type cell line counter screen (AID 1259384; calls by dose curve). In a few lines:
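Wild-type HEK293 cells were plated 18 h at 37 C/5% CO2, pin-dosed with compound plus Ro20-1724 medium, held 30 min at room temperature, then given cAMP-d2 and anti-cAMP-cryptate; fluorescence was read after 1 h. Fifteen concentrations, triplicate.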

Assay [9] deals with Androgen receptor (Homo sapiens) (UniProt P10275). The experiment in a line: qHTS assay to identify small molecule agonists of the androgen receptor (AR) signaling pathway in the presence of an antagonist (AID 1259381; calls by dose curve; note: nearly all actives have a fitted effect of over 15% in size). An excerpt: National Center for Advancing Translational Sciences [NCATS] NIH Chemical Genomics Center [NCGC] U.S. Environmental Protection Agency [EPA] National Institutes of Environmental Health Sciences [NIEHS] National Toxicology Program [NTP] Assay overview: Androgen receptor (AR) is an important member of nuclear receptor family. Its signaling plays a critical role in AR-dependent prostate cancer and other androgen related diseases. Considerable attention has been given in the past decades to develop methods to study and screen for the environmental chemicals that have the potential to interfere with metabolic homeostasis, reproduction, developmental and behavioral functions. Therefore AR binding assay for screening against androgen agonists and antagonists can be used to identify potential endocrine disruptors. MDA-kb2 cells (from ATCC, deposited by Wilson et al.) are human breast carcinoma cells that were stably transfected with a luciferase reporter gene under control of the MMTV promoter that contains response elements for both androgen receptor (AR) and glucocorticoid receptor (GR). This particular screening for measuring luciferase reporter gene activity using MDA-kb2 cells against Tox21 10K library compounds is a confirmation study on agonist mode screening in the presence of AR-antagonist compound (Nilutamide) at 3.0uM final concentration.
Chain of Androgen receptor (Homo sapiens) (P10275 whole entry, looked up): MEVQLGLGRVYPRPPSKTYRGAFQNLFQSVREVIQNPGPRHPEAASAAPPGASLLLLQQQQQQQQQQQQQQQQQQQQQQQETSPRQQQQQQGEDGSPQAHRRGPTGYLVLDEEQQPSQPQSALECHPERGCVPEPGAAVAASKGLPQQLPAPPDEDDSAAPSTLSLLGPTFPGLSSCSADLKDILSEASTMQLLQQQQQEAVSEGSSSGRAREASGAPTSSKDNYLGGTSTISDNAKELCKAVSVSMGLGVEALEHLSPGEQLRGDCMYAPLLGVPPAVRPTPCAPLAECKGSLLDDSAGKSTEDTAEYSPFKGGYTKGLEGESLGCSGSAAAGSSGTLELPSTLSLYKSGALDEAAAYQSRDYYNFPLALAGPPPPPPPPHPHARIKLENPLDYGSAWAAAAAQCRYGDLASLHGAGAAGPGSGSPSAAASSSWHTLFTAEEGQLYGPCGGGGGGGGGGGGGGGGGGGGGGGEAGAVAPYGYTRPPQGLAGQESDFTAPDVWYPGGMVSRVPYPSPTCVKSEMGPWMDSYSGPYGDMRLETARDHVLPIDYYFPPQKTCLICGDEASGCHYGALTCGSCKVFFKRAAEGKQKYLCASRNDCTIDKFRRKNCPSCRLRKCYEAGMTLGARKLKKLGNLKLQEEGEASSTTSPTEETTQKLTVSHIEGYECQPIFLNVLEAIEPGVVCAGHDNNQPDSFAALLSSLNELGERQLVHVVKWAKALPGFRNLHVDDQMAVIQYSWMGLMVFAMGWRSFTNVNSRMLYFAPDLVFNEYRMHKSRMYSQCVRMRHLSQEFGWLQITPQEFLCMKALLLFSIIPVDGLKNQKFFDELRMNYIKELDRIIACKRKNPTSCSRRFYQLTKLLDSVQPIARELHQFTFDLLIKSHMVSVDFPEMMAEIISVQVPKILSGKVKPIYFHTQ
Assay Protocol Summary: MDA-kb2 cells (cells cultured without CO2) were dispensed at 3,000 cells/well in 4uL of culture medium into white wall/solid-bottom 1536-well plates (Corning Life Sciences, Corning, NY) using a Multidrop Combi (Thermo Fisher Scientific Inc., Waltham, MA) dispenser. The assay plates were incubated at 37C and 0% CO2 for 5hr. One uL of 3.0uM (final concentration) Nilutamide or assay buffer was added using two separate tips of Flying Reagent Dispenser (FRD, Aurora Discovery, San Diego, CA). Then 23nL of compounds dissolved in DMSO at 15 concentrations and positive controls were transferred to the assay plates using a Pintool station (Wako, San Diego, CA). The assay plates were incubated at 37C and 0% CO2 for 16hr. For luciferase read, 4uL/well ONE-Glo reagent (Promega Corporation, Madison, WI) was added to each well of the assay plates using FRD. After 30min incubation at room temperature, the luminescence signal was measured using a ViewLux plate reader (PerkinElmer, Shelton, CT).

Each structure is given as a SMILES string. Where “and” joins values, the source holds several entries; their conditions need not be identical. Identical values can stand only once. Results filed as inconclusive are left out. More than one record can exist for a structure, and the calls need not agree. Calls of active or inactive are those of the source. Unless noted, calls come from the whole dose curve; as a rule, active = well fitted curve in the direction sought with a large enough effect in the repeat runs; inconclusive = weak or mixed curves; inactive = no such curve, though single readings can be large; an effect the other way counts as inactive or inconclusive.

Chain of Estrogen receptor (Homo sapiens) (P03372 whole entry, looked up): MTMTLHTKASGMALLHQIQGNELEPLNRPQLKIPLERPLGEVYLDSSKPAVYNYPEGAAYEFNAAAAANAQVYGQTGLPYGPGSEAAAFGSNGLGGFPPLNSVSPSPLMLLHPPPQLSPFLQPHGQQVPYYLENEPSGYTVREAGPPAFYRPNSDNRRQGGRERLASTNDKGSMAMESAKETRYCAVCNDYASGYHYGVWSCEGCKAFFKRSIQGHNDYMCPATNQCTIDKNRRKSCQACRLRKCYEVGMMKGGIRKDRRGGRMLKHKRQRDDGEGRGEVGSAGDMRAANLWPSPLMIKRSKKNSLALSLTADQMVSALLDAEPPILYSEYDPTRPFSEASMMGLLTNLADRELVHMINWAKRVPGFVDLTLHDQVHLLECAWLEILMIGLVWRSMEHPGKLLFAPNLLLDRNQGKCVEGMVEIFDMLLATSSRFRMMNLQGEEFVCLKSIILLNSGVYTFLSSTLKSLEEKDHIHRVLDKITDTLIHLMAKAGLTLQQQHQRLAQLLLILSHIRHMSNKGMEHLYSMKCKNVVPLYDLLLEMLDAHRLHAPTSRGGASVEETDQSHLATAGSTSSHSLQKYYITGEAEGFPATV
Chain of Estrogen receptor beta (Homo sapiens) (Q92731 whole entry, looked up): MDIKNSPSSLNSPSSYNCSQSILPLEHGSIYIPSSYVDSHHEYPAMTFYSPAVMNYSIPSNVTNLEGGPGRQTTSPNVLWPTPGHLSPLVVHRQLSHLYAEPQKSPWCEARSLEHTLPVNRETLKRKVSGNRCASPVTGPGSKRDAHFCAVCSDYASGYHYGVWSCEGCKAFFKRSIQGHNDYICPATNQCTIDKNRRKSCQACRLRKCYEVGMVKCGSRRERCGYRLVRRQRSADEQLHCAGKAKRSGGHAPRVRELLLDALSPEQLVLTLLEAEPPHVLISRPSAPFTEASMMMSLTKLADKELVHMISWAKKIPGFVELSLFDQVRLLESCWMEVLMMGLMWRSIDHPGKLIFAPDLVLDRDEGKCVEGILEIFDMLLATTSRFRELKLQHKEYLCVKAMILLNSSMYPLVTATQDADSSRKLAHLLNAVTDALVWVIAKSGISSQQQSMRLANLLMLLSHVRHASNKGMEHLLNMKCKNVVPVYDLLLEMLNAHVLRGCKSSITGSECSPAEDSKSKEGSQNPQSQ

Regarding `CCCCC(CC)C(=O)Cl` (stereo not given), the Potency entry in assay [1], in [2], in assay [4] and in [5] was “inactive” each time. Moreover, the outcome in [3] and in [6] was inactive.

As for `ClC(Cl)c1ccccc1`, the Potency result in assay [1], in assay [4] and in assay [5] was “inactive” each time. In addition, the compound was called inactive in [6].

As for `CCNc1nc(Cl)nc(NC(C)C)n1`, the Potency result in assay [2], in [4] and in assay [5] was “inactive” in each case. Also, the call in [3], in [6], in [7] and in assay [8] was inactive.

Turning to `Cc1ccc(N=C=O)cc1N=C=O`, the Potency result in [1] and in [4] was “inactive” in each case. The Potency in [5] is 34.3 µM (active) and inactive. The compound was classed as inactive in assay [6].

Consider `C[C@H]1C(=O)O[C@@H]2CCN3CC=C(COC(=O)[C@](C)(O)[C@]1(C)O)[C@H]23`, for which the Potency result in assay [1], in [4] and in assay [5] was “inactive” each time. Besides, the result in [6], in assay [7] and in assay [8] was inactive.

Regarding `O=C/C=C/c1ccccc1`, the Potency result in [1], in assay [4] and in assay [5] was “inactive” throughout. Moreover, in assay [6], the compound was called inactive.

With `C=CCN=C=S`, the Potency entry in [1], in assay [4] and in assay [5] was “inactive” in each case. Further, the outcome in [6] and in assay [8] was inactive.

As to `CN(C)C(=O)Nc1cccc(C(F)(F)F)c1`, the Potency result in assay [1], in [2], in [4] and in assay [5] was “inactive” in each case. The compound was called inactive in assay [3] and in assay [6].

Turning to `Cc1ccc(N)cc1`, the Potency entry in assay [1], in assay [4] and in [5] was “inactive” throughout. Further, the outcome in [6] and in [8] was inactive.

Consider `CCCCCCCCCCCCCCCCCC(=O)O`, for which the Potency in assay [1] was 17.1 µM (active) and inactive. The Potency entry in assay [4] and in [5] was “inactive” in each case. For the same compound, the compound was called inactive in assay [6].

On to `O=C(O)C(Br)Br`, for which the Potency result in assay [1], in assay [2], in [4] and in assay [5] was “inactive” throughout. Further, the outcome in [3] and in [6] was inactive.

For `OCCCCO`, the Potency entry in assay [1], in assay [4] and in [5] was “inactive” in each case. Moreover, the outcome in assay [6] was inactive.

`CNCC(O)c1ccc(O)cc1` (stereo not given): the Potency result in assay [1], in assay [2], in [4] and in assay [5] was “inactive” throughout. For the same compound, the compound was called inactive in [3], in assay [6] and in [8].

Take `Nc1cc(Cl)cc(Cl)c1`: the Potency result in assay [1], in assay [2], in [4] and in assay [5] was “inactive” each time. Also, the result in [3] and in assay [6] was inactive.

Take `O=C(O)COc1ccccc1`: the Potency result in assay [1], in [2], in assay [4] and in [5] was “inactive” throughout. Further, the outcome in assay [3], in assay [6], in assay [7] and in [8] was inactive.

For `N#Cc1cccc(C#N)c1`, the Potency entry in assay [1], in assay [2], in [4] and in [5] was “inactive” in each case. Besides, the call in assay [3] and in [6] was inactive.

For the compound `N#CN=C(N)N`, the Potency result in [1], in assay [2], in [4] and in [5] was “inactive” each time. The compound was called inactive in assay [3], in assay [6] and in assay [8].

On to `NNc1ccccc1`, for which the Potency entry in assay [1], in assay [2], in assay [4] and in assay [5] was “inactive” throughout. The result in assay [3] and in assay [6] was inactive.

Regarding `CCCOC(=O)c1ccccc1C(=O)OCCC`, the Potency result in assay [1], in assay [4] and in [5] was “inactive” throughout. The outcome in assay [6] and in assay [7] was inactive.

Turning to `CC(C)CCCCCCOC(=O)c1ccccc1C(=O)OCCCCCCC(C)C`, the Potency entry in assay [1], in assay [4] and in assay [5] was “inactive” in each case. The result in [9] and in assay [6] was inactive.

As to `Nc1ccc([As](=O)(O)O)cc1`, the Potency result in assay [1], in assay [2], in assay [4] and in [5] was “inactive” each time. Also, the call in [3], in assay [6] and in assay [7] was inactive.

For `OCc1ccco1`, the Potency result in assay [1], in assay [2], in assay [4] and in [5] was “inactive” throughout. Moreover, the compound was classed as inactive in [3], in assay [6], in assay [7] and in [8].

Take `COc1cc(-c2ccc(N)c(OC)c2)ccc1N`: the Potency in [1] is 6.78 µM (active) and 8.24 µM (active); in assay [4], “inactive and 52 µM (active)”; in assay [5] it was 14.7 µM (active). For the same compound, the result in assay [6] was inactive.

With `CCOP(=S)(OCC)Oc1cc(C)nc(C(C)C)n1`, the Potency result in assay [1], in assay [4] and in [5] was “inactive” each time. Moreover, the outcome in assay [6] was inactive.

As to `Cl/C=C/Cl`, the Potency entry in assay [1], in [4] and in assay [5] was “inactive” in each case. Moreover, in [6], the call was inactive.

`Oc1c(Br)cc(Br)cc1Br`: the Potency entry in assay [1], in [2] and in assay [4] was “inactive” throughout. Besides, the Potency in [5] is 21.7 µM (active) and inactive. The outcome in [6] was inactive.

As for `C=CC(=O)OCC(CC)CCCC` (stereo not given), the Potency result in assay [1], in assay [2], in assay [4] and in [5] was “inactive” throughout. Moreover, the compound was called inactive in [3], in assay [6] and in [8].
